Results: PubChem BioAssay (NCATS)
Several values for one entry are separate records, joined by “and”; a condition that tells them apart may be missing. Equal entries are not always repeated. Records with an inconclusive call do not appear. Where a call stands in place of a potency, no number is given. Some structures have more than one record in an assay (separate samples or runs), and their calls can disagree. Activity calls are given as the source filed them. Unless noted, calls follow the shape of the dose curve; as a rule, active = well fitted curve in the direction sought with a large enough effect; inconclusive = small, poorly fitted or top-dose-only effect, or another doubt; inactive = no such curve, though single readings can be large or run the other way.

Experiments:
[1] = target: T1, Hexokinase-4 (Homo sapiens) + Glucokinase regulatory protein (Homo sapiens) (UniProt P35557+Q14397); experiment: qHTS assay for inhibitors of recombinant human GCK-GKRP interaction: Diaphorase-coupled assay (AID 743205)
Outline: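 Compounds pre-incubated 20 min with substrate, then 10 nM GST-GCK with 10 nM FLAG-GKRP added. GCK activity coupled via G6PDH and diaphorase to resorufin (5 mM glucose, 0.4 mM ATP, 0.15 mM NADP+, pH 7.6), read kinetically over 30 minutes at Ex 525/Em 590 nm.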

[2] = target: T1, Hexokinase-4 (Homo sapiens) + Glucokinase regulatory protein (Homo sapiens); experiment: qHTS assay for inhibitors of recombinant human GCK-GKRP interaction: ADP-Glo assay (AID 743206)
Outline: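 GST-GCK and FLAG-GKRP (15 nM each in the dispensed mix, with 2 uM S6P) react with 0.4 mM ATP and 5 mM glucose (final) in Hepes pH 7.6 for 60 min at room temperature. ADP is measured by ADP-Glo luminescence.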

[3] = target: T1, Hexokinase-4 (Homo sapiens) + Glucokinase regulatory protein (Homo sapiens); experiment: qHTS assay for inhibitors of recombinant human GCK-GKRP interaction: HTRF assay (AID 743207)
Outline: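 HTRF binding of 5 nM GST-GCK and 5 nM FLAG-GKRP with 2 uM S6P in pH 7.1 Hepes buffer (MgCl2, KCl, DTT, Tween 20, BSA). Anti-FLAG XL665 and anti-GST donor added, 60 min at room temperature; 665/615 nm read, normalized to with- and without-GCK controls.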

[4] = qHTS Assay for Identifying Gametocytocidal Compounds (AID 743244); also: potency is read from the fitted curve at half-maximal effect;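 as to max response: actives lower the fluorescent signal which means gametocytes are killed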; details: P. falciparum 3D7 stage III-V gametocytes, alamarBlue, 72 h; max response: stronger effect = lower value
Outline: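 Stage III–V gametocytes of P. falciparum 3D7 were seeded at 20,000 cells/well onto pre-dispensed compounds. After 72 h, 37 °C, 5% CO2, alamarBlue was added for another 24 h.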

[5] = qHTS profiling for inhibitors of Plasmodium falciparum (3D7) proliferation (AID 743322; call rule not given here;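 also: infected erythrocytes exposed to compound for 72 h before lysis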); details: P. falciparum 3D7 proliferation; at 28.7 µM (top of the series) unless noted
Outline: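 Erythrocytes infected with P. falciparum (0.3% parasitemia, 2.5% hematocrit) incubated with compounds 72 h at 37 C, 5% CO2. Lysis with saponin/Triton buffer containing SYBR Green I, overnight at room temperature in the dark; DNA fluorescence (485/535 nm) normalised to 0.29 uM artemisinin and DMSO.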

[6] = qHTS profiling for inhibitors of Plasmodium falciparum (DD2) proliferation (AID 743323; call rule not given here); details: lower = more inhibition; at 28.7 µM (top of the series) unless noted
Outline: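 P. falciparum Dd2-infected erythrocytes (0.3% parasitemia, 2.5% hematocrit) exposed 72 h at 37 C, 5% CO2. Lysis with SYBR Green, overnight at room temperature, fluorescence 485/535 nm; normalized to 0.29 uM artemisinin and DMSO.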

T1 sequence (P35557 whole entry, looked up): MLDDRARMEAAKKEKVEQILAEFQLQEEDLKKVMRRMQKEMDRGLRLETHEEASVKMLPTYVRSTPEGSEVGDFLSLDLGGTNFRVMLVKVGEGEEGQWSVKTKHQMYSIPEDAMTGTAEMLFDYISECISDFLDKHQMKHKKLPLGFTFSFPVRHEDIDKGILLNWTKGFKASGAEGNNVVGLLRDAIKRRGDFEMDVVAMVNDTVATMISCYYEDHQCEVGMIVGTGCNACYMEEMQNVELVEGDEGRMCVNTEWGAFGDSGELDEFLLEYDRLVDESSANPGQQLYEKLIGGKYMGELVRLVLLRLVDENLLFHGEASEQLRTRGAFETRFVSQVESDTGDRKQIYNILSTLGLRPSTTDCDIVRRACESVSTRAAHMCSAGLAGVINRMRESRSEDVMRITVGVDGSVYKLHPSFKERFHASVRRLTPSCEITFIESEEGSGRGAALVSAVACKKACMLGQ
T1 sequence (Q14397 whole entry, looked up): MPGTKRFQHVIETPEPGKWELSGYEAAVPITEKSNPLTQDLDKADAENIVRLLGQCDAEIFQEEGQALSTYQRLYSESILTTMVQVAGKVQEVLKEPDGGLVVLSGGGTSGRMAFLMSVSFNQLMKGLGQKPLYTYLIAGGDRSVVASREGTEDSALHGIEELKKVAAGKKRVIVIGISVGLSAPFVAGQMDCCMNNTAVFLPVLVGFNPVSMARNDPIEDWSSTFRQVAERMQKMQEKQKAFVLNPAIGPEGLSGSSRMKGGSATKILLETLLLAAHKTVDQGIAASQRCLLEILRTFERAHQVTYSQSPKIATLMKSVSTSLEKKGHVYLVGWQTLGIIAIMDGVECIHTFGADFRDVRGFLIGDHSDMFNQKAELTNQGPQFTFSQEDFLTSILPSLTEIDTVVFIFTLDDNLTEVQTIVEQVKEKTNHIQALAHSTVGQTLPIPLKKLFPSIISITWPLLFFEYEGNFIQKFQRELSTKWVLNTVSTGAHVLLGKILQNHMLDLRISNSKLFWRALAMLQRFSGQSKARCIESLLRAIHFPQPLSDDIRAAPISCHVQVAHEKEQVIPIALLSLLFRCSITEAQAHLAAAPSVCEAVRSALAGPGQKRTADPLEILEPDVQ

SMILES	outcome [1]	outcome [2]	outcome [3]	max response [4]	Potency [4]	remaining parasite growth % (stronger effect = lower value) [5]	activity, percent of control [6]
CCN(CC)CCCC(C)Nc1c2ccc(Cl)cc2nc2ccc(OC)cc12 (stereo not given)	inactive	inactive	inactive	–	–	–	–
CCN(CC)CCNC(=O)c1cc(Cl)c(N)cc1OC	inactive	inactive	inactive	-1.62% (inactive)	–	–	–
CCCn1cnc2c1c(=O)n(CCCCC(C)=O)c(=O)n2C	inactive	inactive	inactive	-8.62% (inactive) and 26.7% (inactive)	–	–	–
CNCC(O)c1ccc(O)c(O)c1 (stereo not given)	inactive	inactive	inactive	–	–	–	–
C#CCN(C)Cc1ccccc1	inactive	inactive	inactive	14.1% (inactive) and 13.7% (inactive)	–	–	–
NC(N)=NCCC[C@H](N)C(=O)O	inactive	inactive	inactive	–	–	–	–
COCCOC(=O)C1=C(C)NC(C)=C(C(=O)OC/C=C/c2ccccc2)C1c1cccc([N+](=O)[O-])c1 (stereo not given)	inactive	inactive	inactive	2.31% (inactive) and 20.4% (inactive)	–	–	–
CC[C@H]1CN2CCc3cc(OC)c(OC)cc3[C@@H]2C[C@@H]1C[C@H]1NCCc2cc(OC)c(OC)cc21	inactive	inactive	inactive	–	–	–	–
C[C@](N)(Cc1ccc(O)cc1)C(=O)O	inactive	inactive	inactive	18.5% (inactive) and 8.95% (inactive)	–	–	–
CN1CCN(C2Cc3ccccc3Sc3ccc(Cl)cc32)CC1 (stereo not given)	inactive	inactive	inactive	–	–	–	–
C=Cc1c(C)c2cc3[nH]c(cc4nc(cc5nc(cc1[nH]2)C(C)=C5CCC(=O)O)C(CCC(=O)O)=C4C)c(C)c3C=C	inactive	inactive	inactive	11.4% (inactive) and 22% (inactive)	–	–	–
CNCCCC1c2ccccc2C=Cc2ccccc21	inactive	inactive	inactive	–	–	–	–
CNCCC(Oc1ccc(C(F)(F)F)cc1)c1ccccc1 (stereo not given)	inactive	inactive	inactive	–	–	–	–
Cc1cc(N)c2ccccc2[n+]1CCCCCCCCCC[n+]1c(C)cc(N)c2ccccc21	inactive	inactive	inactive	–	3.98 µM (active)	–	–
NC1CCN(c2cccc(Cl)n2)CC1	inactive	inactive	inactive	1.41% (inactive) and 17.3% (inactive)	–	–	–
Nc1cc(=O)[nH]c(N)n1	inactive	inactive	inactive	–	–	–	–

SMILES	outcome [1]	outcome [2]	outcome [3]	max response [4]	Potency [4]	remaining parasite growth % (stronger effect = lower value) [5]	activity, percent of control [6]
CCN(CC)CCOC(=O)C1(C2CCCCC2)CCCCC1	inactive	inactive	inactive	0.472% (inactive) and 32.4% (inactive)	–	–	–
O=C1N=C(O)CN1/N=C/c1ccc(-c2ccc([N+](=O)[O-])cc2)o1	inactive	inactive	inactive	4.07% (inactive) and 20.9% (inactive)	–	–	–
CC(C)C(=O)c1c(C(C)C)nn2ccccc12	inactive	inactive	inactive	–	–	–	–
CC(CN(C)C)CN1c2ccccc2CCc2ccccc21 (stereo not given)	inactive	inactive	inactive	4.34% (inactive)	–	–	–
CC(C(O)c1ccc(O)cc1)N1CCC(Cc2ccccc2)CC1 (stereo not given)	inactive	inactive	inactive	–	2.82 µM (active)	–	–
CCN(CC)C(C)CN1c2ccccc2Sc2ccccc21 (stereo not given)	inactive	inactive	inactive	–	–	–	–
CC(C)(C)[C@]1(O)CCN2C[C@H]3c4ccccc4CCc4cccc(c43)[C@@H]2C1	inactive	inactive	inactive	–	–	–	–
CCCCCCCCCCCCCCCC(=O)NCCO	inactive	inactive	inactive	-1.98% (inactive) and 26.2% (inactive)	–	–	–
CC(C)(C(=O)O)c1ccc(C(O)CCCN2CCC(C(O)(c3ccccc3)c3ccccc3)CC2)cc1 (stereo not given)	inactive	inactive	inactive	-3.24% (inactive) and 8.77% (inactive)	–	–	–
CN(C)CC[C@@H](c1ccc(Cl)cc1)c1ccccn1	inactive	inactive	inactive	25.3% (inactive)	26.4 µM (active)	85.4%	44.8%
Nc1ncnc2c1ncn2[C@@H]1O[C@H](CO)[C@@H](O)[C@H]1O	inactive	inactive	inactive	-0.147% (inactive) and 30.2% (inactive)	–	–	–
CC(C)NC[C@H](O)c1ccc(O)c(O)c1	inactive	inactive	inactive	-9.19% (inactive) and 21.1% (inactive)	–	–	–
N=c1c[n+](N2CCOCC2)[n-]o1	inactive	inactive	inactive	8.18% (inactive)	–	–	–
CC(C)(C)c1onc(OCP(=O)(O)O)c1CC(N)C(=O)O (stereo not given)	inactive	inactive	inactive	18.1% (inactive)	–	–	–
CC1=C(CC(=O)O)c2cc(F)ccc2/C1=C\c1ccc(S(C)(=O)=O)cc1	inactive	inactive	inactive	–	–	–	–
